# Measurements published in PubChem BioAssay (NCATS).
# A number with no mark means an inactive call. Calls of active or inactive are those of the source. The call rests on the fitted dose curve; in most records, active means well fitted curve in the direction sought with a large enough effect; inconclusive means small, poorly fitted or top-dose-only effect, or another doubt; inactive means no such curve, though single readings can be large or run the other way.
# Target: Hexokinase-4 (Homo sapiens) + Glucokinase regulatory protein (Homo sapiens) (UniProt P35557+Q14397)
# Sequence (P35557 whole entry, looked up): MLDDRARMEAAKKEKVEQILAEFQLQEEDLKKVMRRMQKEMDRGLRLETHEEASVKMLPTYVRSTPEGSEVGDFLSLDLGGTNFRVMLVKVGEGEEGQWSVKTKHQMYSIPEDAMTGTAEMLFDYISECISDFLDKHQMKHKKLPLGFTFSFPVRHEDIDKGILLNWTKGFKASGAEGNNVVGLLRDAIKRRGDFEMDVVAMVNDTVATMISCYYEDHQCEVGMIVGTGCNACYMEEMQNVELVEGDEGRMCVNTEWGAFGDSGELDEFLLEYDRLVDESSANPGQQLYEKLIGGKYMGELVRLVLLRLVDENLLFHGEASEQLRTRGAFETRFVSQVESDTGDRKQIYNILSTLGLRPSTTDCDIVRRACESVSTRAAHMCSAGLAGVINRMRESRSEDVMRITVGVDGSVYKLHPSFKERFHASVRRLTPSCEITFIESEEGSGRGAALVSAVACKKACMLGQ
# Sequence (Q14397 whole entry, looked up): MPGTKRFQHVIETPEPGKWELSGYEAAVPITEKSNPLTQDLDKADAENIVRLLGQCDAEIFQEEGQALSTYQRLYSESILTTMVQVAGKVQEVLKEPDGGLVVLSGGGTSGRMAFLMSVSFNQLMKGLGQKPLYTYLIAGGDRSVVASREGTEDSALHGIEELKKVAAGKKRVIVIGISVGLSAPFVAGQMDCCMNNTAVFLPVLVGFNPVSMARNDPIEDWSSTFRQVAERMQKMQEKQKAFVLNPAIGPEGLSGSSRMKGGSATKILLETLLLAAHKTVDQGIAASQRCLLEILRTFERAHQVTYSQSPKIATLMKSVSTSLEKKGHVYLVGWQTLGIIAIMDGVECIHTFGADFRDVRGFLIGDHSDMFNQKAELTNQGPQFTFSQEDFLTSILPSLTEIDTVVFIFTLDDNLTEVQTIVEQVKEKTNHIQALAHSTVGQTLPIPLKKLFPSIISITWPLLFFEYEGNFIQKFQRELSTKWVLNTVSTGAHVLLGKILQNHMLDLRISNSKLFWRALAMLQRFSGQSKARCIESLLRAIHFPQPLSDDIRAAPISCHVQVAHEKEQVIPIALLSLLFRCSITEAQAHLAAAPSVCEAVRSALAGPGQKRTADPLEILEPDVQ
# Test: qHTS assay for inhibitors of recombinant human GCK-GKRP interaction: HTRF assay (AID 743207);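 further: 0% = DMSO with GCK present and -100% = DMSO wells lacking GCK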
# Conditions: recombinant GCK-GKRP HTRF binding, 60 min; series mostly up to 57.5 µM; activity change, negative = inhibition: at the top concentration
# Text: Glucokinase (GCK) is a glucose sensor in hepatocytes and pancreatic beta-cells. Hepatic GCK is regulated by glucokinase regulatory protein (GKRP), which is predominantly localized to the liver. GKRP binds to GCK inhibiting its activity in the fasting state while in the presence of glucose the GKRP is displaced. There is an additional layer of regulation by fructose 1-phosphate and fructose 6-phosphate, which inhibit and enhance the GCK-GKRP interaction, respectively. GCK plays a role in glucose homeostasis and there is an interest in the development of strategies to activate GCK to lower blood glucose levels in type 2 diabetes. To date the majority of effort has focused on direct activation of GCK and the assays developed herein look to activate GCK by inhibiting its binding to GKRP. A compound that inhibits the interaction of GCK with GKRP could be important for the treatment of diabetes and can also be used as a tool compound to further elucidate GCK-GKRP biology. To that end, we have developed an HTS biochemical assay using HTRF technology for to interrogate the GCK-GKRP interaction. This assay was screened against a small compound library to look for modulators of activity.
# 3 uL of 5 nM GST-GCK and 5 nM FLAG-GKRP proteins with 2 uM S6P (columns 1-2, 4-48; Millipore, Billerica, MA) are dispensed into Greiner, white solid-bottom 1536-well assay plates; columns 3 receive buffer without GCK as a control for maximum inhibition. Buffer contains 2 mM MgCl2, 25 mM KCl, 25 mM Hepes, 1 mM DTT, 0.1% Tween 20 and 0.025% BSA and the pH was adjusted to 7.1. Compounds (23 nL) are then transferred via Kalypsys pin tool equipped with 1536-pin array (10 nL slotted pins, V&P Scientific, San Diego, CA). The library compounds are in columns 5-48 and columns 1-4 serve as controls with DMSO in columns 1 and 3 and 26 mM 1:1.5 fold serial of gluckokinase activator (GKA-EMD) in column 2 and 26 mM of the glucokinase activator (GKA-EMD) in column 4. Following addition of compound, 1 uL of detection antibodies (anti-Flag XL 665 and anti-GST K in reconstitution buffer from Cisbio, Bedford, MA; 0.7 ng/well and 0.0945 ng/well, respectively) is added, and the mixture is allowed to equilibrate for 60 minutes at room temperature. Data are normalized to DMSO-treated control columns with (maximum signal) and without (minimum signal) enzyme. Plates were read on an Envision plate reader (PerkinElmer, Shelton, CT, USA) with excitation at 320 nm and dual-wavelength detection at the Fret donor wavelength (615 nm) and the FRET acceptor wavelength (665 nm).
SMILES,"activity change, negative = inhibition [%]",outcome
Cc1ncsc1CCCl,0.755,–
CC(C)N(CCC(C(N)=O)(c1ccccc1)c1ccccn1)C(C)C (stereo not given),–,inactive
CC(NC(C)(C)C)C(=O)c1cccc(Cl)c1 (stereo not given),-5.68,–
O=P1(N(CCCl)CCCl)NCCCO1 (stereo not given),-8.74,–
CC(C)(C)NCC(O)c1ccccc1Cl (stereo not given),-2.9,–
O=C(O)CCCc1ccc(N(CCCl)CCCl)cc1,19.7,–
O=C(CCCN1CCC2(CC1)C(=O)NCN2c1ccccc1)c1ccc(F)cc1,-3.66,–
CCCCC/C=C\C/C=C\C/C=C\C/C=C\CCCC(=O)NCC(=O)O,-2.27,–
CC(C)c1cccc(C(C)C)c1O,13.3,–
C=C(C)[C@H]1CN[C@H](C(=O)O)[C@H]1CC(=O)O,-2.77,–
O=c1[nH]oc2c1CCNC2,-8.43,–
NCCc1ccc(O)cc1,16.2,–
CN1C(=O)CCS(=O)(=O)C1c1ccc(Cl)cc1 (stereo not given),7.82,–
COc1ccc2c(c1OC)C(=O)O[C@H]2[C@@H]1c2cc3c(cc2CCN1C)OCO3,-7.51,–
CCC1(c2ccc(N)cc2)CCC(=O)NC1=O (stereo not given),-7.09,–
